Results filed as inconclusive are left out. Activity calls are given as the source filed them. Unless noted, the call rests on the fitted dose curve; in most records, active means well fitted curve in the direction sought with a large enough effect; inconclusive means small, poorly fitted or top-dose-only effect, or another doubt; inactive means no such curve, though single readings can be large; an effect the other way counts as inactive or inconclusive. Residues, ends and D or L forms follow the SMILES beside them.
Tests used:
[1] = Counterscreen qHTS for small molecule stabilizers of the endoplasmic reticulum resident proteome: GLuc-NoTag assay (AID 1508627);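 further: 0% = thapsigargin alone and -100% = DMSO vehicle control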
Summary of the method: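 Counterscreen line: SH-SY5Y-GLuc-NoTag. Seed, 5 h; compound, 19 h; thapsigargin 100 nM, 4 h; 37C/5% CO2. Readout: secreted GLuc luminescence, coelenterazine 0.07x final, no lysis.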

[2] = Confirmatory qHTS for small molecule stabilizers of the endoplasmic reticulum resident proteome: Secreted ER Calcium Modulated Protein (SERCaMP) assay (AID 1508628); further: nearly all actives have a fitted effect of over 40% in size; further: potency means the concentration at half of the fitted maximal effect
Summary of the method: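 Reporter secretion upon ER calcium depletion (100 nM thapsigargin, 4 h, 37C) is measured as medium luminescence with coelenterazine, after 16 h compound pretreatment of SH-SY5Y-GLuc-SERCaMP cells; primary at three concentrations up to 38.3 uM, follow-up at 11 (up to 76.6 uM).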

[3] = Cell Viability qHTS for small molecule stabilizers of the endoplasmic reticulum resident proteome (AID 1508629); details: cell viability counter-screen, 100 nM thapsigargin for final 4 h;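 further: compound exposure about 46 h in total before the viability read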; further: potency means the concentration at half of the fitted maximal effect
[4] = target: Phospholipid hydroperoxide glutathione peroxidase GPX4 (Homo sapiens) (UniProt P36969); assay: Primary qHTS Assay for Inhibitors of Recombinant Selenoprotein Glutathione Peroxidase 4 (GPX4) (AID 1845192); details: outcome: dose series up to 50 µM unless noted; further: on the % scale 0 is the no-effect control and ±100 the full control effect; nearly all actives have a fitted effect of over 65% in size
Summary of the method: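 Steps: GPX4 plus compound, 30 min RT; add GR/GSH/NADPH master mix; start with cumene hydroperoxide; read 340/450 nm fluorescence at 0 and 15 min. Finals were 200 nM GPX4, 1 mM GSH, 0.5 mM CHP, 0.5 mM NADPH, 100 nM GR.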

[5] = AP1 Signaling Pathway (AID 357; active means well fitted curve in either direction with a large enough effect, not every such curve was filed as active;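 further: ME-180 reporter cells stimulated with EGF at its EC50 level; on the % scale 0 is the no-effect control and ±100 the full control effect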); details: ME-180 AP-1-bla reporter, EGF-induced, beta-lactamase ratio, 5 h; at 7.69 µM (top of the series) unless noted
Summary of the method: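 Read-out was the 460nm/530nm emission ratio (excitation 405nm) after CCF4 loading for 2.5 hours at room temperature. Cells carried an AP-1-driven beta-lactamase reporter, were stimulated with EC50 EGF plus compound for 5 hours, and AC50 values came from titrations.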

[6] = target: Cytochrome P450 1A2 (Homo sapiens) (UniProt P05177); assay: p450-cyp1a2 (AID 410; calls by dose curve; further: potency means the concentration at half of the fitted maximal effect)
Summary of the method: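 Luminescent demethylation readout: Luciferin-ME (100uM, equal to Km) turned over by 20nM CYP1A2 for 60 min at room temperature after NADPH regeneration addition, following 10 min compound preincubation. Normalization used 57 uM furafylline as full inhibition.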

[7] = NFAT Signaling Pathway (AID 444; active means well fitted curve in either direction with a large enough effect, not every such curve was filed as active;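 further: carbachol stimulus at about its EC50 of 1 µM final; on the % scale 0 is the no-effect control and ±100 the full control effect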); details: Jurkat NFAT-bla M1, carbachol, beta-lactamase ratio, 5 h; at 7.69 µM (top of the series) unless noted
Summary of the method: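 Jurkat cells with NFAT-driven β-lactamase reporter and co-expressed M1 receptor, stimulated with carbachol (final 1 uM, ~EC50), compound titration, 5 h at 37 °C. CCF4 loaded 1 h at RT; 460/530 nm ratio gave %activity and AC50.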

[8] = Stat Signaling Pathway (AID 446; active means well fitted curve in either direction with a large enough effect, not every such curve was filed as active;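 further: ME-180 cervical cancer cells given 40 pM IL-6 alongside compound; SIE-controlled beta-lactamase reporter measured as 460/530 nm FRET emission ratio; on the % scale 0 is the no-effect control and ±100 the full control effect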); details: ME-180 (cervical carcinoma) SIE beta-lactamase reporter, IL-6 stimulated, 5 h; at 7.69 µM (top of the series) unless noted
Summary of the method: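 Overnight-plated ME-180 cells bearing a STAT Inducible Element beta-lactamase reporter; 5 h co-exposure to compound and 40 pM IL-6; values normalized to 300 pM IL-6 and 125 nM JAK inhibitor controls.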

[9] = target: Glucocorticoid receptor (Homo sapiens) (UniProt P04150); assay: GR-GFP Redistribution (AID 450;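 active means compounds whose dose series gives a full or clear partial fitted curve of increased nuclear translocation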; further: potency means the concentration at half of the fitted maximal effect); details: U2OS GR-GFP nuclear translocation, laser cytometry, 2 h
[10] = target: Glucocorticoid receptor (Homo sapiens) (UniProt P04150); assay: GR-EFC Redistribution (AID 451; calls by dose curve; further: potency means the concentration at half of the fitted maximal effect); details: CHO-K1 GR-EFC translocation, beta-gal luminescence, 2 h
Summary of the method: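 CHO-K1 cells expressing nuclear EA and GR-ED fragments of b-gal; compounds titrated up to 46 uM final, 2 h at 37 C. GR nuclear translocation read as complemented b-gal luminescence after 1 h RT detection.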

[11] = target: Mitogen-activated protein kinase 10 (Mus musculus) (UniProt Q61831); assay: JNK3 AlphaScreen Assay (AID 530; active means well fitted curve in either direction with a large enough effect, not every such curve was filed as active;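 further: kinase came from lysate of stimulated human HepG2 cells; signal reports phosphorylation of biotinylated GST-cJun 1-79 at Ser73 with 10 µM ATP; on the % scale 0 is the no-effect control and ±100 the full control effect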)
Summary of the method: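 Activity was read by AlphaScreen after JNK3-containing HepG2 lysate (cytokine pre-activated) phosphorylated biotinylated GST-cJun with 10 uM ATP at room temperature. Phospho-Ser73 cJun antibody with Protein-A acceptor beads provided detection.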

[12] = target: 3',5'-cyclic-AMP phosphodiesterase 4B (Homo sapiens) (UniProt Q07343); assay: qHTS Assay for Inhibitors of PDE-IV (AID 607; active means well fitted activation curve with a large enough effect in the main read-out, with a control signal flat, not every such curve was filed as active; further: % of control where 0% means no effect)
Summary of the method: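 Live HEK293 cells with a modified cyclic nucleotide-gated (CNG) channel report intracellular cAMP via membrane-potential dye fluorescence (ex 535/em 590 nm). Endogenous PDE-IV was targeted. Compounds were tested at up to 22.9 uM final; RO 20-1724 100 uM served as control.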

[13] = qHTS Assay for Lipid Storage Modulators (AID 1519; calls by dose curve); details: Drosophila S3 cells, BODIPY lipid droplet/cell ratio, laser cytometry, cells loaded with oleic acid; for activity change, negative = inhibition: at 57.5 µM (top of the series)
Summary of the method: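 Cells seeded at 5,000 per well were treated with compounds over a concentration series and loaded with oleic acid (400 uM, as added). Lipid droplet fluorescence (488 nm excitation, 500-530 nm channel) was read by laser-scanning cytometry and normalized to 20 uM Triacsin C.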

[14] = target: Dual specificity protein kinase CLK4 (Homo sapiens) (UniProt Q9HAZ1); assay: qHTS Assay for Inhibitors of CDC-like Kinase 4 (Kinase-Glo Assay) (AID 1770); further: on the % scale 0 is the no-effect control and ±100 the full control effect; nearly all actives have a fitted effect of over 65% in size
Summary of the method: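 Readout: Kinase-Glo luminescence from ATP left after a 4.5 h room-temperature reaction of 25 nM Clk4 with 100 uM RS peptide and 1 uM ATP (final). Buffer: 25 mM Tris pH 7.5, 10 mM MgCl2.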

[15] = target: Dual specificity protein kinase CLK4 (Homo sapiens) (UniProt Q9HAZ1); assay: qHTS Assay for Inhibitors of CDC-like Kinase 4 (ADP-Glo Assay) (AID 1771); further: on the % scale 0 is the no-effect control and ±100 the full control effect; nearly all actives have a fitted effect of over 70% in size
Summary of the method: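 ADP production was read by ADP-Glo luminescence after residual ATP depletion, following 1 h room-temperature reaction of 25 nM Clk4, 1 uM ATP and 100 uM RS peptide with MgCl2, EGTA, DTT and Triton X-100.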

[16] = target: Dual specificity protein kinase CLK4 (Homo sapiens) (UniProt Q9HAZ1); assay: qHTS Assay for Inhibitors of CDC-like Kinase 4 (ADP-FP Assay) (AID 1795);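 further: recombinant human CLK4 phosphorylating RS repeat peptide at 1 µM ATP; on the % scale 0 is the no-effect control and ±100 the full control effect; nearly all actives have a fitted effect of over 60% in size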
Summary of the method: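 FP readout: Orange Transcreener ADP2 tracer (4 nM) plus ADP antibody, read after 30 min at room temperature. Kinase step: 6.25 nM Clk4, 100 uM RS peptide, 1 uM ATP, pH 7.5, 1 h.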

[17] = target: Ubiquitin carboxyl-terminal hydrolase 1 (Homo sapiens) (UniProt O94782); assay: Inhibitors of USP1/UAF1: Pilot qHTS (AID 504865);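 further: rhodamine fluorescence freed from ubiquitin-rhodamine substrate followed over time; top concentration of the series differs between compounds; on the % scale 0 is the no-effect control and ±100 the full control effect; nearly all actives have a fitted effect of over 35% in size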
Summary of the method: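 1nM USP1/UAF1 + cpd, 15 min RT; start w/ Ub-Rho 150nM final; kinetic FL 480/540 nm, 6 reads q60 s. Buffer 50mM HEPES pH 7.8, 0.5mM EDTA, 1mM TCEP, 0.01% Tween-20, 0.1 mg/ml BSA.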

[18] = target: Lysosomal acid glucosylceramidase (Homo sapiens) (UniProt P04062); assay: Glucocerebrosidase-p2 (AID 348; in the data active means potency below about 10 µM; further: potency means the concentration at half of the fitted maximal effect); details: purified GBA, blue fluorogenic substrate, 40 min
Summary of the method: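 Normal human glucocerebrosidase (0.2 nM) with blue fluorogenic substrate (80 uM final) in citrate/phosphate pH 5.9 with 10mM sodium taurocholate, 0.01% tween-20; 40 min RT, NaOH/glycine stop; fluorescence Ex 365/Em 440; AC50 from a titration from 0.6 nM upwards.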

[19] = target: Cytochrome P450 2C9 (Homo sapiens) (UniProt P11712); assay: qHTS Assay for Inhibitors and Substrates of Cytochrome P450 2C9 (AID 883); further: on the % scale 0 is the no-effect control and ±100 the full control effect; nearly all actives have a fitted effect of over 60% in size
Summary of the method: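 10nM CYP2C9 + 100uM Luciferin-H (=KM), 25mM KPO4; cpd 10 min 37C; NADPH regen, 60 min 37C; stop/detect with P450 Glo-Buffer 20 min; luminescence. Norm. to 57uM sulphaphenazole as full inhibition.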

[20] = target: Cytochrome P450 3A4 (Homo sapiens) (UniProt P08684); assay: qHTS Assay for Inhibitors and Substrates of Cytochrome P450 3A4 (AID 884); further: potency means the concentration at half of the fitted maximal effect; nearly all actives have a fitted effect of over 50% in size
Summary of the method: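 Luminescent readout of luciferin produced by CYP3A4 (20 nM) dealkylation of Luciferin-PPXE, 25 uM (its KM). NADPH-driven reaction ran 60 min at RT after 10 min compound preincubation; data scaled to 57 uM ketoconazole as 100% inhibition.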

[21] = target: Cytochrome P450 3A4 (Homo sapiens) (UniProt P08684); assay: qHTS Assay for Activators of Cytochrome P450 3A4 (AID 885); further: nearly all actives have a fitted effect of over 65% in size
Summary of the method: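 Using 20nM recombinant human CYP3A4 in potassium phosphate (200mM), substrate Luciferin-PPXE at 25uM, luminescent luciferin detection followed a 60-min RT NADPH reaction; data scaled to 57 uM ketoconazole.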

[22] = target: Cytochrome P450 2D6 (Homo sapiens) (UniProt P10635); assay: qHTS Assay for Inhibitors and Substrates of Cytochrome P450 2D6 (AID 891); further: potency means the concentration at half of the fitted maximal effect; nearly all actives have a fitted effect of over 60% in size
Summary of the method: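 Luminescent read-out of luciferin formed by 5 nM human CYP2D6 demethylating 30 uM Luciferin-ME EGE (Km level) over 60 min at room temperature after NADPH regeneration addition. Data normalized to full inhibition by 1.43 uM quinidine.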

[23] = Confirmation and Secondary Assay for Modulators of Hemoglobin Beta Chain Splicing at IVS2 654 locus (AID 910);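 further: HeLa cells stably carrying EGFP split by mutant beta-globin IVS2-654 intron; % of control where 0% means no effect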
Summary of the method: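 HeLa cells stably expressing EGFP interrupted by β-globin IVS2-654 intron, seeded overnight in Opti-MEM/2% FCS, then treated 2 days at 37 °C. Restored splicing read as total peak GFP intensity per well by laser scanning cytometry (488 nm excitation, 500–520 nm emission); 500 nM antisense PNA as control.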

[24] = Confirmation and Secondary Assay for Modulators of Hemoglobin Beta Chain Splicing at IVS2 705 locus (AID 930);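 further: HeLa cells stably expressing the EGFP-705 splicing reporter; % of control where 0% means no effect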
Summary of the method: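 Restored EGFP fluorescence after 2-day compound exposure reports splicing correction in IVS2-705 EGFP reporter HeLa cells; positive control was 500 nM splice-blocking PNA oligo. Signal measured as well total peak GFP intensity (488 nm excitation).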

[25] = measured here: cell count channel max response
[26] = measured here: lipid channel max response

Sequence of Ubiquitin carboxyl-terminal hydrolase 1 (Homo sapiens) (O94782 whole entry, looked up): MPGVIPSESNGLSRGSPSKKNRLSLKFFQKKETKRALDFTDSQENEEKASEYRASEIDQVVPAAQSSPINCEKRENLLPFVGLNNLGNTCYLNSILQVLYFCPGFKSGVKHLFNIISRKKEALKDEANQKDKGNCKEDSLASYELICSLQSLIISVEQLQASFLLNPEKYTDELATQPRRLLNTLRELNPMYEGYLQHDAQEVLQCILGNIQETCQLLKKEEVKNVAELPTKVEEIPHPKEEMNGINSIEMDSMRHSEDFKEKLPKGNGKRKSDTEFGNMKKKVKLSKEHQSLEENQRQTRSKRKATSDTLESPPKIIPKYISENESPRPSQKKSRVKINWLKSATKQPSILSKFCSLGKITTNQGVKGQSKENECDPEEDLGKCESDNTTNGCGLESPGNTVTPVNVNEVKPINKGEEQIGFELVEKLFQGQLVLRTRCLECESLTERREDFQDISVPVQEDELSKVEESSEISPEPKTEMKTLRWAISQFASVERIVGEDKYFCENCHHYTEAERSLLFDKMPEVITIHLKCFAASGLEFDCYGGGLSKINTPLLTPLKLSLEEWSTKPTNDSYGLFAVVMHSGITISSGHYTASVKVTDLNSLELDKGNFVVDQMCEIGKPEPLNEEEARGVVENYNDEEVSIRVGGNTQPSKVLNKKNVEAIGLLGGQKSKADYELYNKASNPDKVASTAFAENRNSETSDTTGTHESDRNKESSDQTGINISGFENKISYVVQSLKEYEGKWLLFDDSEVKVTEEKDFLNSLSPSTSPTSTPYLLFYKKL
Sequence of Dual specificity protein kinase CLK4 (Homo sapiens) (Q9HAZ1 whole entry, looked up): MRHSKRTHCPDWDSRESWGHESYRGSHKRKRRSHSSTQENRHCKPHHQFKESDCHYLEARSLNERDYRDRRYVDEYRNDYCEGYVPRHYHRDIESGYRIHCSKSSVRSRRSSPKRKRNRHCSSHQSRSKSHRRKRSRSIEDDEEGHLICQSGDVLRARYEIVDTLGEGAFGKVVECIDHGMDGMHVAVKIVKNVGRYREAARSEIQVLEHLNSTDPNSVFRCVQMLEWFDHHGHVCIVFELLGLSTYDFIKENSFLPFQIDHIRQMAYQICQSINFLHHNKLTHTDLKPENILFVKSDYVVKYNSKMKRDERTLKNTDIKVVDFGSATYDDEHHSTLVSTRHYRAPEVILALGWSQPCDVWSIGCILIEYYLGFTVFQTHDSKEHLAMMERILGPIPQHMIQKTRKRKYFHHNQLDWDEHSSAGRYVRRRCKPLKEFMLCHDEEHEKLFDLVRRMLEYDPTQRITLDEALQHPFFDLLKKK
Sequence of Glucocorticoid receptor (Homo sapiens) (P04150 whole entry, looked up, the tested form may be a part): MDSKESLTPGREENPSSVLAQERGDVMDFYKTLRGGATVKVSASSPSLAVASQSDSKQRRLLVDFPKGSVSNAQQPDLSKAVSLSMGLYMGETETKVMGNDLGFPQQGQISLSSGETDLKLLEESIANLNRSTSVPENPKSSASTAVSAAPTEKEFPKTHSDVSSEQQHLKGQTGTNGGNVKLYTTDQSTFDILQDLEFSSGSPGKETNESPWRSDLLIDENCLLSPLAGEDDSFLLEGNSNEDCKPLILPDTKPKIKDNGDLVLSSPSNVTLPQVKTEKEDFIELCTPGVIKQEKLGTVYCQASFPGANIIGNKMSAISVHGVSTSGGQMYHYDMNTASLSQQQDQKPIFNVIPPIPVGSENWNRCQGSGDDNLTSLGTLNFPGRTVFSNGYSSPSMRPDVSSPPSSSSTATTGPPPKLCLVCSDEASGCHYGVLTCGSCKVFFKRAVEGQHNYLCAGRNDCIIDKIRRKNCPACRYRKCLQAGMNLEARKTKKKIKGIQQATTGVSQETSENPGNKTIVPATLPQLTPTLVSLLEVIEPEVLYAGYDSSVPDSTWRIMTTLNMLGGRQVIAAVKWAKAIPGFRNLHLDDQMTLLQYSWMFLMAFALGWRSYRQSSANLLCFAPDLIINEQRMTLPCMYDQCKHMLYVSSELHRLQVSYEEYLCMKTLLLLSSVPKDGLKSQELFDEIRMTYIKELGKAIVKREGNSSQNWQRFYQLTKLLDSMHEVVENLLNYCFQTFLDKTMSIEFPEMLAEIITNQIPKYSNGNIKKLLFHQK
Sequence of Cytochrome P450 1A2 (Homo sapiens) (P05177 whole entry, looked up): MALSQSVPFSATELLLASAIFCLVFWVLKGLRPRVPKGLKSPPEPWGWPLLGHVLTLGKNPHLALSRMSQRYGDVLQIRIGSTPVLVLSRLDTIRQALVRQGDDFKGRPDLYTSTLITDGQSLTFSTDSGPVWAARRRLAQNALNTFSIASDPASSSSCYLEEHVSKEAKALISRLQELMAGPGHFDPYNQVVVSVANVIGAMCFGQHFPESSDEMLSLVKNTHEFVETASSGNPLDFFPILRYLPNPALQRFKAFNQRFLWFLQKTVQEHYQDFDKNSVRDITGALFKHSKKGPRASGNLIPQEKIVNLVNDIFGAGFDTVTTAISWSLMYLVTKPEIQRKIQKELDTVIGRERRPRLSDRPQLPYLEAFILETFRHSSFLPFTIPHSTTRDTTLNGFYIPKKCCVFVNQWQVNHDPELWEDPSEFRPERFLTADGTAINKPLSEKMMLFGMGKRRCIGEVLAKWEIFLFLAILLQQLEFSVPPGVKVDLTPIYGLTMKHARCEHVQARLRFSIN
Sequence of Cytochrome P450 3A4 (Homo sapiens) (P08684 whole entry, looked up): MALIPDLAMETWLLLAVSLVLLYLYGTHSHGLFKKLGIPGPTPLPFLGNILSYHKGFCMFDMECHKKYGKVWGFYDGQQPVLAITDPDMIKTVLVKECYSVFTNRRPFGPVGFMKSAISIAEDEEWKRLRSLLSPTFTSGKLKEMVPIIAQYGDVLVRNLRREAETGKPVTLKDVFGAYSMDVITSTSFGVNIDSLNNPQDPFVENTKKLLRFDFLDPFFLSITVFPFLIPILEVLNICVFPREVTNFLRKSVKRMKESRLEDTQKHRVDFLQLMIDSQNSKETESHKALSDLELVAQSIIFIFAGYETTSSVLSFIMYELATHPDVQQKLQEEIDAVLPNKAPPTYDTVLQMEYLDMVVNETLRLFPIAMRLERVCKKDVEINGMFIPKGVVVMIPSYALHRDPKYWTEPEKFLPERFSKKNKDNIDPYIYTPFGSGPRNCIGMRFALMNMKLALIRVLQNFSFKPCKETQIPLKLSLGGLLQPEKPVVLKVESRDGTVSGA
Sequence of 3',5'-cyclic-AMP phosphodiesterase 4B (Homo sapiens) (Q07343 whole entry, looked up): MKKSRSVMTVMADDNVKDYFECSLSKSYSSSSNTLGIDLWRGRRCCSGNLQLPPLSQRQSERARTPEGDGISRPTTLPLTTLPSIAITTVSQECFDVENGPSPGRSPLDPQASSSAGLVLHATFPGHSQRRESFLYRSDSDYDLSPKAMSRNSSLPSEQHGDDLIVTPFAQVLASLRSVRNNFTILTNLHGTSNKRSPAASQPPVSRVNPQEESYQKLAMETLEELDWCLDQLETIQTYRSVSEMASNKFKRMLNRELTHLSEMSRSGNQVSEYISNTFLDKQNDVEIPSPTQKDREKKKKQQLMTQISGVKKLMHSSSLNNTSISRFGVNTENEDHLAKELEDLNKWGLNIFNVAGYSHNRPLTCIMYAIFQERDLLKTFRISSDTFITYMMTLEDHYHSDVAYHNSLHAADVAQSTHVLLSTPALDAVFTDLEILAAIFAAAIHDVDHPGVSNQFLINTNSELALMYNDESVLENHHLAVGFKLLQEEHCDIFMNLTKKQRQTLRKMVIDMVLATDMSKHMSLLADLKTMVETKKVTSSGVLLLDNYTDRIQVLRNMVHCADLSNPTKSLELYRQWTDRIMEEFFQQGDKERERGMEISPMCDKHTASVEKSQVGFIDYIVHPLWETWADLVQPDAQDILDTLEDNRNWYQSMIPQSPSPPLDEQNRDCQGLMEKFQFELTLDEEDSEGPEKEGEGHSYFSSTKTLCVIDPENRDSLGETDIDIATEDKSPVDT
Sequence of Cytochrome P450 2D6 (Homo sapiens) (P10635 whole entry, looked up): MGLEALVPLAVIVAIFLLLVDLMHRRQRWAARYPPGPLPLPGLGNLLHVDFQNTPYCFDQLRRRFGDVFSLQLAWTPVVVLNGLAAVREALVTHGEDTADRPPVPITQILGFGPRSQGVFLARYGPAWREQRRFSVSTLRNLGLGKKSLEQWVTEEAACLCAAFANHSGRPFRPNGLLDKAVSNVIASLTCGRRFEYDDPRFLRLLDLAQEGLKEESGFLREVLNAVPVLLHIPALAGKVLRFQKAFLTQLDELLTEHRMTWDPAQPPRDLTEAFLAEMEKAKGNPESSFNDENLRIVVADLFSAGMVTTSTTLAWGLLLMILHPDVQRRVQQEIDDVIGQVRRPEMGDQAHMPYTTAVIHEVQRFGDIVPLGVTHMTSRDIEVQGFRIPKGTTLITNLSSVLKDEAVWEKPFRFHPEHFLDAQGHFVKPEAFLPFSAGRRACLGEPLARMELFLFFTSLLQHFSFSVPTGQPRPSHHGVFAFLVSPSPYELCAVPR
Sequence of Lysosomal acid glucosylceramidase (Homo sapiens) (P04062 whole entry, looked up): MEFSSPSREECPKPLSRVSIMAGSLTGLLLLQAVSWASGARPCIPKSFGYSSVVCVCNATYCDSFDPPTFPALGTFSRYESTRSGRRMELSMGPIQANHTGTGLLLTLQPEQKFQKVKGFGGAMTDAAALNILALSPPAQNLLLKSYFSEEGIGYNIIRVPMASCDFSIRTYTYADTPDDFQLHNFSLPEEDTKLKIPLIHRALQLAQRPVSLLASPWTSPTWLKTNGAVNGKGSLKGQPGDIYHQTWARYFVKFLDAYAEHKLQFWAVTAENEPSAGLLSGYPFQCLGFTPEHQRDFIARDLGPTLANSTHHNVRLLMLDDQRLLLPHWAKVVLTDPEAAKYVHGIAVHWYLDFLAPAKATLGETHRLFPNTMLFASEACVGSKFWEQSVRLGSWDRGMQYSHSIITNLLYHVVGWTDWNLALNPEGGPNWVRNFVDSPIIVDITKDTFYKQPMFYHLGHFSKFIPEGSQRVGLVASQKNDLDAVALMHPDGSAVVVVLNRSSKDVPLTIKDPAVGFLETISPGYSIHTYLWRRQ

OC[C@H]1NC[C@@H](O)[C@@H](O)[C@@H]1O
inactive: Potency [1] | Potency [2] | max response [3] 8.42% | Potency [4]

COc1ccc(-n2c(=O)c(-c3cccc(C#N)c3)nc3cnc(N4CCNCC4)nc32)cc1
24%: max response [13, 25]
inactive: activity change, negative = inhibition [5] 6.83% | activity change, negative = inhibition [7] 5.29% | activity, negative = inhibition [8] 13.3% | Potency [9] > 9.22 µM | Potency [10] > 46 µM | outcome [11] | Potency [12] | activity change, negative = inhibition [13] 9.59% | Potency [14] | Potency [15] | Potency [16] | Potency [17] | Potency [1]
29.5%: max response [13, 26]
active: Potency [6] 15.8 µM | Potency [2] 25.1 µM

COc1ccc(-c2nc3cnc(N4CCNCC4)nc3n(-c3ccc(OC)cc3)c2=O)cc1
15.1%: max response [13, 26]
inactive: Potency [18] > 11.4 µM | Potency [10] > 46 µM | outcome [11] | Potency [12] | activity change, negative = inhibition [13] 1.3% | Potency [14] | Potency [15] | Potency [16] | Potency [17] | Potency [1] | Potency [2]
15%: max response [13, 25]
active: Potency [3] 25.1 µM

COc1ccc(CNc2ncnc3ccc(-c4ccccc4CN(C)C)cc23)c(OC)c1
inactive: activity change, negative = inhibition [5] 7.23% | activity, negative = inhibition [8] -15.7% | Potency [9] > 46 µM | Potency [10] > 46 µM | outcome [11] | activity change, negative = inhibition [19] 2.97% [at 2.29 µM] | Potency [21] | outcome [23] | outcome [24] | activity change, negative = inhibition [13] 3.46% | Potency [17] | Potency [1] | max response [3] 6.24%
4.91%: max response [13, 25]
8.13%: max response [13, 26]
active: Potency [6] 31.6 µM | Potency [20] 7.94 µM | Potency [22] 1.26 µM | Potency [2] 7.94 µM

CC[C@H](C)[C@H](NC(=O)[C@H](CC(=O)O)NC(=O)[C@H](CC(N)=O)NC(=O)[C@@H](NC(=O)[C@H](CCCNC(=N)N)NC(=O)[C@@H](NC(=O)[C@@H](NC(=O)[C@@H](NC(=O)[C@@H](NC(=O)[C@H](CCCCN)NC(=O)[C@@H](NC(=O)[C@H](CC(C)C)NC(=O)[C@@H](NC(=O)[C@H](CCCCN)NC(=O)[C@@H](NC(=O)[C@H](CC(=O)O)NC(=O)[C@H](CC(=O)O)NC(=O)[C@H](CCC(N)=O)NC(=O)[C@@H](NC(=O)[C@H](CCCCN)NC(=O)[C@H](CCC(N)=O)NC(=O)[C@@H](NC(=O)[C@@H]1CCCN1C(=O)[C@@H](N)C(C)C)[C@@H](C)CC)C(C)C)[C@@H](C)O)[C@@H](C)O)[C@@H](C)CC)[C@@H](C)O)[C@@H](C)CC)C(C)C)[C@@H](C)O)[C@@H](C)CC)C(=O)N[C@@H](CO)C(=O)N[C@@H](Cc1cnc[nH]1)C(=O)N[C@H](C(=O)N[C@@H](CCC(N)=O)C(=O)N[C@@H](CO)C(=O)N[C@H](C(=O)N[C@@H](CO)C(=O)N[C@@H](CO)C(=O)N[C@@H](CCCCN)C(=O)N[C@@H](CCC(N)=O)C(=O)N[C@@H](CCCCN)C(=O)O)C(C)C)[C@@H](C)O (H-VPIQKVQDDTKTLIKTIVTRINDISHTQSVSSKQK-OH)
inactive: activity change, negative = inhibition [1] -4.21% [at 9.46 µM] | activity change, negative = decrease [2] -1.59% [at 9.4 µM] | max response [3] 4.6%

O=C(Nc1ncccn1)c1ccc([N+](=O)[O-])o1
inactive: Potency [1]

Source: PubChem BioAssay (NCATS)
